The results in this text go back to PubChem BioAssay (NCATS).

Each structure is given as a SMILES string. “And” between values parts separate entries of the source, which are not always exact repeats. Identical values can stand only once. Inconclusive results are not listed. The source made the active and inactive calls. Unless noted, calls follow the shape of the dose curve; as a rule, active = well fitted curve in the direction sought with a large enough effect; inconclusive = small, poorly fitted or top-dose-only effect, or another doubt; inactive = no such curve, though single readings can be large; an effect the other way counts as inactive or inconclusive.

Assay [1] in a line: qHTS assay for small molecule agonists of retinoid X receptor alpha signaling (AID 588544; calls by dose curve;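 as to activation: 0% = DMSO basal wells and 100% = reference agonist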). Conditions: HEK293T RXRa-UAS-bla, beta-lactamase reporter, 18 h; 530 nm emission.
Assay [2] concerns the target Retinoic acid receptor RXR-alpha (Homo sapiens) (UniProt P19793). The description is as above. Conditions: HEK293T RXRa-UAS-bla, beta-lactamase reporter, 18 h; series mostly up to 76.7 µM.
A short description of assay [3]: qHTS assay for small molecule antagonists of retinoid X receptor alpha signaling (AID 588546; active = well fitted inhibition curve with a large enough effect in the signal ratio, with a control signal flat, not every such curve was filed as active; the % refers to the signal ratio;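 also: cells stimulated with 9-cis-retinoic acid as agonist; % is scaled to controls: 0 for no effect and ±100 for the full control effect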). The conditions noted are these: HEK293T RXRa-UAS-bla, beta-lactamase ratio, antagonist mode; measured here: W530 green channel, cytotoxicity proxy. In a few lines: (§1)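 Beta-lactamase reporter inhibition, read as CCF4 fluorescence ratio (ex 405, em 460/530 nm) after 2 h at RT. HEK293T UAS-bla cells, 2500/well, were stimulated with 9-cis-RA at 500 or 100 nM final alongside test compound for 18 h at 37 C.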

The nature of assay [4]: qHTS assay for small molecule activators of the p53 signaling pathway (AID 651743; active = well fitted activation curve with a large enough effect in the signal ratio, not every such curve was filed as active; the % refers to the signal ratio; also: % of control where 0% means no effect). The conditions noted are these: HCT-116 p53RE-bla, beta-lactamase FRET ratio, 16 h; stronger effect = higher value. In a few lines: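 Following 16 hours of compound exposure at 37 C, HCT-116 cells bearing the p53RE-bla reporter were loaded with LiveBLAzer B/G FRET substrate for 2 hours at room temperature and fluorescence intensity was recorded.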
A general note: In qHTS, concentration-response curves come from the screen itself.

Assay [5] is described as follows: qHTS assay for small molecule activators of the nuclear factor-kappa B (NF-kB) signaling pathway (AID 651749; active = well fitted activation curve with a large enough effect in the signal ratio; the % refers to the signal ratio; also: % of control where 0% means no effect). Conditions: NF-kB-bla ME-180 cells, beta-lactamase FRET ratio, 16 h; stronger effect = higher value. In outline: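 In this qHTS format, compounds acting as activators increase NF-kB-driven beta-lactamase in ME-180 cells, measured as disrupted FRET after 16 hr exposure at 37C and 5% CO2.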

Assay [6] can be described thus: qHTS assay for small molecule disruptors of the mitochondrial membrane potential - 5 hr assay (AID 651755; calls by dose curve; also: % is scaled to controls: 0 for no effect and ±100 for the full control effect; nearly all actives have a fitted effect of over 40% in size). The conditions noted are these: JC-1-type ratio dye; series mostly up to 92.2 µM. In outline:
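Read-out: ratiometric Mito-MPS fluorescence, green monomer (ex 490/em 535) vs red mitochondrial aggregate (ex 540/em 590). HepG2 cells treated 5 hr at 37C before 30 min dye loading.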

For assay [7], the target named is Tumor necrosis factor (Homo sapiens) (UniProt P01375). The experiment in a line: qHTS assay to identify small molecules that stimulate Tumor Necrosis Factor-alpha (TNF-alpha) secretion (AID 651757; active = well fitted curve in the direction sought with a large enough effect in the signal ratio; the % refers to the signal ratio; also: 0% is about no effect). Conditions: Human cells, HTRF 665/615 ratio; series mostly up to 92.2 µM. In a few lines:
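Secreted TNF-alpha quantified by TR-FRET sandwich of two labeled anti-TNF-alpha antibodies, incubated 3 hr at room temperature. Preceded by 17 hr, 37 C compound treatment of THP-1 cells at 3000 cells/well.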

The nature of assay [8]: qHTS assay for environmental chemicals that activate the Aryl hydrocarbon Receptor (AhR) signaling pathway (AID 651777). Also: % of control where 0% means no effect; nearly all actives have a fitted effect of over 15% in size. Conditions: 1A2-DRE human hepatoma cells, luciferase, 24 h; activation: stronger effect = higher value. In a few lines: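 Stable CYP1A2 promoter/DRE-luciferase human hepatoma line treated 24 hr; One-Glo luminescence, 30 min RT.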
Assay [9] deals with Peroxisome proliferator-activated receptor alpha (Homo sapiens) (UniProt Q07869). Briefly: qHTS assay for small molecule agonists of the peroxisome proliferator-activated receptor alpha (PPARalpha) signaling pathway (AID 651778). Also: % of control where 0% means no effect. Conditions: PathHunter PPARalpha complementation, chemiluminescence, 6 h; stronger effect = higher value. In outline:
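Enzyme-fragment complementation assay in which ligand-bound PPARalpha translocates and forms an active enzyme that generates chemiluminescence. Cells were plated overnight, exposed to compound for 6 hr at 37 C, and then given detection reagent for 60 min at room temperature.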

Assay [10] has as its target Nuclear receptor ROR-gamma (Homo sapiens) (UniProt P51449). Briefly: qHTS assay for small molecule antagonists of the retinoid-related orphan receptor gamma (ROR-gamma) signaling pathway (AID 651802).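 Also: luciferase reporter luminescence driven by ROR response element; % is scaled to controls: 0 for no effect and ±100 for the full control effect; nearly all actives have a fitted effect of over 60% in size.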 Conditions: ROR-gamma antagonist cell reporter assay; series mostly up to 92.2 µM. In outline: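 Luminescence (One-Glo, 30 min RT) measured 16 h after compound addition and doxycycline induction at 37C. Reporter: RORE-luciferase under TET-inducible ROR-gamma in CHO cells.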

Assay [11] is described as follows: qHTS assay for small molecule antagonists of the retinoid-related orphan receptor gamma (ROR-gamma) signaling pathway - cell viability counter screen (AID 720652; active = well fitted curve in the direction sought with a large enough effect in the repeat runs; an effect the other way counts as inactive or inconclusive;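 also: compound exposure lasted 16 hr before ATP read; % is scaled to controls: 0 for no effect and ±100 for the full control effect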). Conditions: RORgamma reporter cell line viability counter screen; series mostly up to 92.2 µM. In outline: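 Cytotoxicity counter screen: intracellular ATP (CellTiter-Glo luminescence) measured in the doxycycline-induced CHO RORE-luciferase reporter line after 16 hr compound exposure at 37 C, 5% CO2.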

Assay [12] in a line: qHTS assay for small molecule agonists of the antioxidant response element (ARE) signaling pathway measured by Nrf2-dependant transcriptional activity - cell viability counter screen (AID 720653; active = well fitted curve in the direction sought with a large enough effect in the repeat runs; an effect the other way counts as inactive or inconclusive; also: % is scaled to controls: 0 for no effect and ±100 for the full control effect). The conditions noted are these: ARE-bla HepG2 viability, CellTiter-Glo ATP luminescence, 16 h; stronger effect = lower value. In outline:
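ARE-bla HepG2 cells treated with compounds for 16 h at 37C; this counter screen measures viability as intracellular ATP by CellTiter-Glo luminescence after 30 min at room temperature.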

The target of assay [13] is Thyroid hormone receptor beta (Homo sapiens) (UniProt P10828). The experiment in a line: qHTS assay for small molecule antagonists of thyroid hormone receptor beta signaling (AID 588547; active = well fitted inhibition curve with a large enough effect in the signal ratio, with a control signal flat, not every such curve was filed as active; the % refers to the signal ratio). The conditions noted are these: TR-UAS-bla HEK293, beta-lactamase ratio, antagonist mode, 18 h. In outline: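 TR-UAS-bla GripTite HEK293 cells in 2% charcoal/dextran FBS medium; compounds 0.59 nM to 92 uM with T3 at 0.4nM final, 18 h at 37 C. Beta-lactamase read by CCF4 fluorescence (460/530 nm); Hill fits gave IC50 and efficacy.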

Assay [14] has as its target Voltage-gated inwardly rectifying potassium channel KCNH2 (Homo sapiens) (UniProt Q12809). The experiment in a line: qHTS Assay for Small Molecule Inhibitors of the Human hERG Channel Activity (AID 588834).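 Also: top concentration of the series differs between compounds; % is scaled to controls: 0 for no effect and ±100 for the full control effect; lower thallium flux fluorescence means stronger hERG block; nearly all actives have a fitted effect of over 50% in size.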 Conditions: U2OS BacMam hERG, FluxOR thallium flux fluorescence; series mostly up to 92.2 µM. In outline: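 In hERG-transduced U2OS cells, dye-loaded for 1 hr at room temperature in dark, test compounds incubated 10 min at 37 °C before thallium stimulation. AC50 values derived by Hill modelling of concentration-response.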

Assay [15] in a line: qHTS assay for small molecule agonists of the antioxidant response element (ARE) signaling pathway (AID 651741; active = well fitted activation curve with a large enough effect in the signal ratio; the % refers to the signal ratio; also: % of control where 0% means no effect). The conditions noted are these: HepG2 ARE-bla reporter, beta-lactamase FRET ratio, 16 h; series mostly up to 96 µM. In outline:
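Stably integrated ARE-beta-lactamase reporter HepG2 cells; 16 h compound incubation, 37 C; LiveBLAzer FRET substrate 2 h at room temperature; fluorescence intensity.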

Assay [16] is described as follows: qHTS assay for small molecule disruptors of the mitochondrial membrane potential - 1 hr assay (AID 651754; calls by dose curve; also: % is scaled to controls: 0 for no effect and ±100 for the full control effect; nearly all actives have a fitted effect of over 35% in size). The conditions noted are these: series mostly up to 92.2 µM. In a few lines: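 Mitochondrial potential in living HepG2 cells after 1 hr compound treatment at 37C was read with Mito-MPS dye added for a further 30 min. Red aggregate and green monomer fluorescence were measured; loss of potential leaves dye as cytoplasmic monomers.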

Assay [17] is described as follows: qHTS assay for small molecule agonists of the antioxidant response element (ARE) signaling pathway measured by Nrf2-dependant transcriptional activity (AID 720636; active = well fitted curve in the direction sought with a large enough effect in the repeat runs; an effect the other way counts as inactive or inconclusive;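 also: HepG2 cells with an ARE-driven luciferase reporter; % of control where 0% means no effect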). The conditions noted are these: ARE-luc HepG2, Nrf2 luciferase reporter, 16 h; series mostly up to 92.4 µM. In outline:
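Reporter gene assay, HepG2 ARE-luc: 16 hr compound, 37 C, 5% CO2; read-out luciferase luminescence.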

Assay [18] deals with Retinoic acid receptor RXR-alpha (Homo sapiens) (UniProt P19793). Briefly: qHTS assay for small molecule antagonists of retinoid X receptor alpha signaling (AID 588546).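 Also: cells stimulated with 9-cis-retinoic acid as agonist; % is scaled to controls: 0 for no effect and ±100 for the full control effect.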 The conditions noted are these: HEK293T RXRa-UAS-bla, beta-lactamase ratio, antagonist mode. In a few lines:
as §1

The target in assay [19] is Thyroid hormone receptor beta (Homo sapiens) (UniProt P10828). Briefly: qHTS assay for small molecule agonists of thyroid hormone receptor beta signaling (AID 588545; calls by dose curve;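 also: 0% = DMSO only and 100% = 10 nM T3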). Conditions: TR-UAS-bla GripTite HEK 293, beta-lactamase ratio, agonist mode, 18 h, percent of T3 response, DMSO as zero; series mostly up to 76.7 µM. In a few lines:
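TR-UAS-bla-GripTite HEK 293 cells in medium with 2% charcoal/dextran FBS, 0.1 mM NEAA and 1 mM sodium pyruvate were treated with titrated compounds for 18 hrs at 37 C. Beta-lactamase reporter was read with CCF4 dye (ex 405, em 460/530 nm); EC50 from Hill fits.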

Chain of Nuclear receptor ROR-gamma (Homo sapiens) (P51449 whole entry, looked up): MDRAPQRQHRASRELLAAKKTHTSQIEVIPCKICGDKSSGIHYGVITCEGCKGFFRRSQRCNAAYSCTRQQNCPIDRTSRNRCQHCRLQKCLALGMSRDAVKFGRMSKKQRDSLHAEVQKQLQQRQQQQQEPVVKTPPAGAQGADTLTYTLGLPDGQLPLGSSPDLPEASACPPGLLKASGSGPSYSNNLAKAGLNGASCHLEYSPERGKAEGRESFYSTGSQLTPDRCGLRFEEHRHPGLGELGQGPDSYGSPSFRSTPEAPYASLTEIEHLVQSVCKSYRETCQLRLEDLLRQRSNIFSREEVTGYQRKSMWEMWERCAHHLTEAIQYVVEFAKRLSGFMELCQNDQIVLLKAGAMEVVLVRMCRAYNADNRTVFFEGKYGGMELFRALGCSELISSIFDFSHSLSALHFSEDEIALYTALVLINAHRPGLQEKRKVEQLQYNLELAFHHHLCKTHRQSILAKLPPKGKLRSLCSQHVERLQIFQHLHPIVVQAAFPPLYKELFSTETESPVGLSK
Chain of Peroxisome proliferator-activated receptor alpha (Homo sapiens) (Q07869 whole entry, looked up, the tested form may be a part): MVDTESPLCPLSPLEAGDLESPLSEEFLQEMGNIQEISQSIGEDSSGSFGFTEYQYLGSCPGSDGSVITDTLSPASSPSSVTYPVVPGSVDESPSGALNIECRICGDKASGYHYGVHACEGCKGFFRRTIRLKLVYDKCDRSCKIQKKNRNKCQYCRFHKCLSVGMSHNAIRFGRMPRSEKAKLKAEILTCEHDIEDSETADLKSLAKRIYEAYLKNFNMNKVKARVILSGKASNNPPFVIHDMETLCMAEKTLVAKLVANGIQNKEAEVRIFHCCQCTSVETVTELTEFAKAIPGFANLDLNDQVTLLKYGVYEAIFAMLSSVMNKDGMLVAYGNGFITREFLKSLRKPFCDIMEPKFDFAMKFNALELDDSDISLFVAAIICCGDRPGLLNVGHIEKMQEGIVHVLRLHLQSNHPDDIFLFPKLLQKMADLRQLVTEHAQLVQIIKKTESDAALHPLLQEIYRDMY
Chain of Thyroid hormone receptor beta (Homo sapiens) (P10828 whole entry, looked up): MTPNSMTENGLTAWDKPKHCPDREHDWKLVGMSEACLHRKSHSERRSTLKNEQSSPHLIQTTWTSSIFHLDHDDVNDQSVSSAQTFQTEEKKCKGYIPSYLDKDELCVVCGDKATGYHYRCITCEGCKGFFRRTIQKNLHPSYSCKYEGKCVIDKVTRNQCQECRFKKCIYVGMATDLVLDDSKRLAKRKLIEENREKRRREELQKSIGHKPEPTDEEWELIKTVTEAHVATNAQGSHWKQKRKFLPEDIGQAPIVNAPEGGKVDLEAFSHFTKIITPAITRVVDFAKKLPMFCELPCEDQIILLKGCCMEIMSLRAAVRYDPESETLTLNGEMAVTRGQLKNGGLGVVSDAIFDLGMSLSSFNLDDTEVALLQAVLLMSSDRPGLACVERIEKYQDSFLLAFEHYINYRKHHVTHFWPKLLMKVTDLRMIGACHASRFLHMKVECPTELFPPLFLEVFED
Chain of Retinoic acid receptor RXR-alpha (Homo sapiens) (P19793 whole entry, looked up): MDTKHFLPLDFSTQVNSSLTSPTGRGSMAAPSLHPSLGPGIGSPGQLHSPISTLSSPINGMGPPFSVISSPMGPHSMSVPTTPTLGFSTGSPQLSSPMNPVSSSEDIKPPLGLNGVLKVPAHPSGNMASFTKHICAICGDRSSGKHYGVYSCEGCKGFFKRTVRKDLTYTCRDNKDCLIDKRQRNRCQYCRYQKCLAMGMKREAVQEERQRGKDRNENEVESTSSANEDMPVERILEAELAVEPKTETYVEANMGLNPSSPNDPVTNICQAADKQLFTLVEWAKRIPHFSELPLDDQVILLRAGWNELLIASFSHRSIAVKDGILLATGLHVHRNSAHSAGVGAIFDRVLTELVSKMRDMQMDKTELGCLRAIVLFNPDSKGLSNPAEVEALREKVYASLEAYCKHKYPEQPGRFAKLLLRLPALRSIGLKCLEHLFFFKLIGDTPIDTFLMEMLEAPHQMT
Chain of Voltage-gated inwardly rectifying potassium channel KCNH2 (Homo sapiens) (Q12809 whole entry, looked up): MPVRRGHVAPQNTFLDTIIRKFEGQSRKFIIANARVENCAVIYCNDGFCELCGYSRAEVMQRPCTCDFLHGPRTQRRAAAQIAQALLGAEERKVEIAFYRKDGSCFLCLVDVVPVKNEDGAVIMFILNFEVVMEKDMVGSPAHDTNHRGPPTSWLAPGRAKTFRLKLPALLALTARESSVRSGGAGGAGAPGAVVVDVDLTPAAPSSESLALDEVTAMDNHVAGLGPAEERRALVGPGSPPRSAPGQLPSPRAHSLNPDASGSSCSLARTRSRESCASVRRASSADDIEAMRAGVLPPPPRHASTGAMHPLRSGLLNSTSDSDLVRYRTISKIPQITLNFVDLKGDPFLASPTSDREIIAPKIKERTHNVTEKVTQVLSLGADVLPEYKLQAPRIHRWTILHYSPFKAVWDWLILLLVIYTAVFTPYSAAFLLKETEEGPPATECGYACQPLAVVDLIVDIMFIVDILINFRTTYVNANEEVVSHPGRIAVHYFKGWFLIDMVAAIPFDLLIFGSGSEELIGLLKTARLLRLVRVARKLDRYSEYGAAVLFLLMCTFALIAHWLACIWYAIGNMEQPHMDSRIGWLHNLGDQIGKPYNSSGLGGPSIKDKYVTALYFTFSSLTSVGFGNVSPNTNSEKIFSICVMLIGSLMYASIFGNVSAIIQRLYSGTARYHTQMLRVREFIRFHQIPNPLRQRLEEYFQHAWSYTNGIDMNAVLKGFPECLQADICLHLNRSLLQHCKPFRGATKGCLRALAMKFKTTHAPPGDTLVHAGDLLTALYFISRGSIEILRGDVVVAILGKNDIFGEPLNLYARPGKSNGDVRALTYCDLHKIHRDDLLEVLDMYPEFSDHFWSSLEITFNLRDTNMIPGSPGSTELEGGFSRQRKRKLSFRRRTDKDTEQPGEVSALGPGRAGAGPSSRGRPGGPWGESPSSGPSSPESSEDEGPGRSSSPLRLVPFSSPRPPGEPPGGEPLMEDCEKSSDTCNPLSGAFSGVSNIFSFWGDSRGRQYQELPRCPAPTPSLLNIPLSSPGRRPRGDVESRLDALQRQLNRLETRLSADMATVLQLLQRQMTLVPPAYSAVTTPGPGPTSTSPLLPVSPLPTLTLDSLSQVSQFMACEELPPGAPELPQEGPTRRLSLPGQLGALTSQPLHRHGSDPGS
Chain of Tumor necrosis factor (Homo sapiens) (P01375 whole entry, looked up): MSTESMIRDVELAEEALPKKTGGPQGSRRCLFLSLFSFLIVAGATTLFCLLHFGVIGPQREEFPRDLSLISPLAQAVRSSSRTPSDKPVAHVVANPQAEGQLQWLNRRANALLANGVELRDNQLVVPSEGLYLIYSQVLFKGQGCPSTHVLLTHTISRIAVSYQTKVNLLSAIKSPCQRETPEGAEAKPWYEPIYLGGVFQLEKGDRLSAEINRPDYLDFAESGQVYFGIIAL

Regarding `c1ccc(Nc2ccccc2)cc1`, the max response is -15.4% and 2.86% in assay [1]; 1.16% and -8.24% in [3]; -3.04% (inactive) and -2.25% (inactive) in assay [9]; -1.43% (inactive) and -3.7% (inactive) in assay [12]. In addition, the compound was classed as inactive in [2]. In addition, the activation in assay [4] was 1.33% (inactive) and -1.7% (inactive); in [5] it was 0.526% (inactive) and -2.1% (inactive); in assay [8], 0.217% (inactive) and 3.92% (inactive). Further, the Potency entry in assay [6], in [7], in assay [10] and in assay [11] was “inactive” in each case.

Turning to `CC1CCCO1` (configuration not stated), the max response in assay [1] is 11.5%; in assay [9], 0.088% (inactive); in assay [12], -3.62% (inactive). For the same compound, the call in assay [2] and in assay [17] was inactive. In addition, the activity change % (negative = inhibition) in assay [13] is 1.5% (inactive). Also, the Potency entry in assay [14], in [15], in [16], in [6], in assay [7] and in assay [10] was “inactive” each time. Besides, the Potency result in assay [11] is “inactive”. The values for the activation in [4], in assay [5] and in assay [8] were -2.21% (inactive), -0.396% (inactive) and 2.22% (inactive), respectively.

For the compound `O=C(Cl)c1ccccc1[N+](=O)[O-]`, the max response in assay [1] is -17.2%; in assay [9], 3.57% (inactive); in assay [12], 18.8% (inactive). The result in assay [2] and in assay [17] was inactive. Also, in [13], the activity change % (negative = inhibition) was -10.2% (inactive). For the same compound, the Potency result in assay [14], in assay [16], in assay [6], in assay [7], in [10] and in assay [11] was “inactive” each time. The figures for the activation in [4], in assay [5] and in [8] were 0.51% (inactive), -0.445% (inactive) and 0.05% (inactive), respectively.

Turning to `O=C(O)c1cccc(Cl)c1Cl`, the max response was -8.8% in assay [1]; -3.86% in assay [3]; -4.53% (inactive) in assay [18]; -2.92% (inactive) in assay [9]; 3.31% (inactive) in assay [12]. The compound was classed as inactive in assay [2] and in assay [17]. Further, the Potency result in assay [14], in assay [16], in [7], in assay [10] and in assay [11] was “inactive” in each case. Moreover, the results for the activation in assay [4], in assay [5] and in assay [8] were -0.257% (inactive), 0.0203% (inactive) and -1.06% (inactive), respectively.

With `CC(=O)OCc1ccco1`, the max response in [1] was 9.34%; in assay [3], -0.347%; in assay [9], -0.503% (inactive); in [12], -8.3% (inactive). Besides, the call in [2] and in [17] was inactive. The Potency result in [14], in assay [16], in [7], in assay [10] and in assay [11] was “inactive” in each case. The activation was 0.228% (inactive) in assay [5] and 1.48% (inactive) in assay [8].

As to `c1ccc2c(c1)ccc1ncccc12`, the max response in assay [1] was -7.03%; in [3], -6.57%; in assay [18], -11.7% (inactive); in assay [9], -1.09% (inactive); in assay [12], -7.13% (inactive). The outcome in [2] and in assay [17] was inactive. Also, the Potency result in assay [14], in assay [15], in assay [6] and in assay [7] was “inactive” throughout. In assay [8], the activation was 3.95% (inactive).

As for `O=[N+]([O-])c1cccc(Cl)c1`, the max response in [1] is -8.32%; in [3], -3.93%; in assay [18] it was 7.77% (inactive); in assay [9] it was -3.34% (inactive); in [12] it was -6.97% (inactive). Also, the outcome in assay [19] and in [17] was inactive. Moreover, the activity change % (negative = inhibition) in assay [13] is -12.9% (inactive). The Potency result in assay [14], in assay [15], in assay [16], in assay [6], in [7] and in assay [10] was “inactive” throughout. In addition, the Potency entry in assay [11] was “inactive”. Moreover, the activation was -3.73% (inactive) in assay [4], 0.464% (inactive) in [5] and 0.317% (inactive) in assay [8].

Consider `Cc1ccc(Cl)cc1`, for which the max response is 0.942% in [1]; -3.57% in assay [3]; 8.67% (inactive) in [18]; -0.102% (inactive) in [9]; 4.9% (inactive) in assay [12]. Moreover, the compound was called inactive in assay [2] and in [17]. In addition, the Potency result in assay [14], in assay [15], in [16], in [6], in assay [7] and in assay [10] was “inactive” each time. In assay [11], the Potency entry was “inactive”. In addition, the activation in assay [4] is -2.72% (inactive); in assay [8] it was -0.186% (inactive).
